Measurements as given in PubChem BioAssay (NCATS).
Values joined by “and” are separate entries in the source; they are usually repeats but may differ in a detail not shown here. Equal values may be shown once. Unmarked numbers belong to inactive results. Records with an inconclusive call do not appear. A call without a number means that no potency is given here. Active and inactive are the calls of the source. The call rests on the fitted dose curve; in most records, active means well fitted curve in the direction sought with a large enough effect; inconclusive means small, poorly fitted or top-dose-only effect, or another doubt; inactive means no such curve, though single readings can be large; an effect the other way counts as inactive or inconclusive.

Legend:
[1] = molecular target: Arylsulfatase A (Homo sapiens) (UniProt P15289); test: qHTS screen for enhancers of Arylsulfatase A (ASA1): LOPAC Validation Assay (AID 720538); further: potency means the concentration at half of the fitted maximal effect
Outline: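 Cell-based enhancement test: residual ASA activity in SV40-transformed I179S patient fibroblasts is measured by pNCS turnover (0.5mM final, 14h, room temperature) following 48h compound incubation; higher fluorescence indicates activation.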

[2] = qHTS for compounds that reverse cellular toxicity of Amyloid beta (A-beta) peptide in yeast: LOPAC Validation Assay (AID 720559)
Outline: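 Here, A-beta-toxic yeast grow with test compounds at 30 C for 48 hr before optical density at 600 nm is recorded; data are normalized against DMSO and the FeCl3-clioquinol control.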

[3] = qHTS for Activators of Parkin Expression: LOPAC Validation Assay (NLuc Reporter) (AID 720572; further: potency means the concentration at half of the fitted maximal effect)
Outline: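 Compound effects on Parkin promoter activity were measured as NanoLuc luminescence after 24 h at 37 C. The neuronal reporter line also carried FLuc, which was read first. LOPAC compounds were tested at 7 concentrations, with normalization to DMSO (0%) and positive control (100%).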

[4] = qHTS for Activators of Parkin Expression: LOPAC Validation Assay (FLuc Reporter) (AID 720573)
Outline: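 Readout is FLuc luminescence from neuronal reporter cells (Parkin promoter, FLuc plus NLuc) after 24 h compound exposure in dose response. Values normalized to neutral DMSO and positive-control compounds.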

[5] = molecular target: T1, Hexokinase-4 (Homo sapiens) + Glucokinase regulatory protein (Homo sapiens) (UniProt P35557+Q14397); test: qHTS assay for inhibitors of recombinant human GCK-GKRP interaction: Diaphorase-coupled assay (AID 743205)
Outline: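 Signal derives from resorufin generated by diaphorase, linked to GCK turnover of glucose (5 mM) and ATP (0.4 mM). Enzyme complex was added after a 20-minute compound preincubation and monitored for 30 minutes.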

[6] = molecular target: T1, Hexokinase-4 (Homo sapiens) + Glucokinase regulatory protein (Homo sapiens); test: qHTS assay for inhibitors of recombinant human GCK-GKRP interaction: ADP-Glo assay (AID 743206)
Outline: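 Pin-transferred compounds meet a 15 nM GST-GCK/15 nM FLAG-GKRP/2 uM S6P mix (dispense concentrations). ATP is then added to 0.4 mM final with 5 mM glucose, and the reaction runs 60 min at room temperature. ADP is quantified luminescently.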

[7] = molecular target: T1, Hexokinase-4 (Homo sapiens) + Glucokinase regulatory protein (Homo sapiens); test: qHTS assay for inhibitors of recombinant human GCK-GKRP interaction: HTRF assay (AID 743207)
Outline: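 Titration screening format: recombinant GST-GCK and FLAG-GKRP at 5 nM, S6P at 2 uM, labelled anti-tag antibodies, 60 min at RT, dual-wavelength HTRF readout.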

[8] = qHTS Assay for Identifying Gametocytocidal Compounds (AID 743244); further: potency means the concentration at half of the fitted maximal effect;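 on max response: actives lower the fluorescent signal which means gametocytes are killed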; conditions: P. falciparum 3D7 stage III-V gametocytes, alamarBlue, 72 h; max response: stronger effect = lower value
Outline: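 Viability read-out was resazurin reduction (alamarBlue, 24 h) measured at Ex 525/Em 598 nm. Beforehand, late-stage (III-V) 3D7 P. falciparum gametocytes at 20,000 cells/well were incubated with compound 72 h at 37C under 5% CO2.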

T1 sequence (P35557 whole entry, looked up): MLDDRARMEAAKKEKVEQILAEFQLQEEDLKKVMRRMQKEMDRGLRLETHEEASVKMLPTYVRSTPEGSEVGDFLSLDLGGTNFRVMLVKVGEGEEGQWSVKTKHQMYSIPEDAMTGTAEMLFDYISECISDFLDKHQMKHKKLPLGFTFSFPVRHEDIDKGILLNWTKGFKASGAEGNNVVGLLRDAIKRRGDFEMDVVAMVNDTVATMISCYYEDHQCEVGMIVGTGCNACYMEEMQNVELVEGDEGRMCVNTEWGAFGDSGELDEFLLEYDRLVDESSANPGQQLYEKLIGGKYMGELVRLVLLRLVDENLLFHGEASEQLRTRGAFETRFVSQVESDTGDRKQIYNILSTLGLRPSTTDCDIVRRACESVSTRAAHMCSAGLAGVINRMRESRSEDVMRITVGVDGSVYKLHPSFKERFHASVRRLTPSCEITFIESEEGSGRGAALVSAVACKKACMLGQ
T1 sequence (Q14397 whole entry, looked up): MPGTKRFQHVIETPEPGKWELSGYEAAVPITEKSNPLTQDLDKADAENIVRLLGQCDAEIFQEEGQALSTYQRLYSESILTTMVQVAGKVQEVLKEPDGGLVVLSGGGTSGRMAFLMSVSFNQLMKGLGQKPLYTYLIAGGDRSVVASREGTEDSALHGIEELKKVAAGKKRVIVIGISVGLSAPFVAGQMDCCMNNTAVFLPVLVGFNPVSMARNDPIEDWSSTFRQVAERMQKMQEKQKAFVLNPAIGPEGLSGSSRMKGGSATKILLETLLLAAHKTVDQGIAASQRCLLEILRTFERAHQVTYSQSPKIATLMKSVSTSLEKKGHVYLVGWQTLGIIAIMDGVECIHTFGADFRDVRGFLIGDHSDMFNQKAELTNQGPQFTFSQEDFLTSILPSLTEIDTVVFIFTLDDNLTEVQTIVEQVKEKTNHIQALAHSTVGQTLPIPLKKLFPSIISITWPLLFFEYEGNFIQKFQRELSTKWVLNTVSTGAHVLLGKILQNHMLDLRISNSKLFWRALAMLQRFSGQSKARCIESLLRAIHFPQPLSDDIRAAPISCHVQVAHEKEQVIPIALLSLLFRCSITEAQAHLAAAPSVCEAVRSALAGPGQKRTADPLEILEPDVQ
Arylsulfatase A (Homo sapiens), sequence (P15289 whole entry, looked up): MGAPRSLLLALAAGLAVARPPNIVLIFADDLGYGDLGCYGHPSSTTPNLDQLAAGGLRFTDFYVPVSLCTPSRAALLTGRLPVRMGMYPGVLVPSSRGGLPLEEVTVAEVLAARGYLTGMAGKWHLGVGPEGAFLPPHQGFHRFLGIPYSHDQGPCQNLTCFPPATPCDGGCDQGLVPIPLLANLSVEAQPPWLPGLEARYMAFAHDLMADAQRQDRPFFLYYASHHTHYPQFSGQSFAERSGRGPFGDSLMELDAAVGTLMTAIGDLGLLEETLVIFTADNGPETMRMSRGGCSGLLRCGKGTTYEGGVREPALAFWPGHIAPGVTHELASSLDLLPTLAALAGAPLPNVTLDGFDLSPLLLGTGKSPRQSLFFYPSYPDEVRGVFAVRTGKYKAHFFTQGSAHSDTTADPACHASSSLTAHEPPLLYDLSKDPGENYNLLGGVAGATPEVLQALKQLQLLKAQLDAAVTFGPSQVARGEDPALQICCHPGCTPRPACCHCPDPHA

Row | Structure (SMILES) | Potency [1] | outcome [2] | Potency [3] | outcome [4] | outcome [5] | outcome [6] | Potency [7] | max response [8] | Potency [8]
1 | Cc1ccc(=O)n(-c2ccccc2)c1 | inactive | inactive | inactive | inactive | inactive | inactive | inactive | 6.86% and 22.4% | 
2 | CCCCNc1ccc(C(=O)OCCN(C)C)cc1 | inactive | inactive | inactive | inactive | inactive | inactive | inactive | -1.47% and 12.4% | 
3 | CCCN(CCC)C(=O)C(CCC(=O)O)NC(=O)c1ccccc1 (stereo unspecified) | inactive | inactive | inactive | inactive |  | inactive | inactive | 9.09% and 23.8% | 
4 | CC(C(=O)O)c1ccc(CC2CCCC2=O)cc1 (stereo unspecified) | inactive | inactive | inactive | inactive | inactive | inactive | inactive | -0.912% and 17.1% | 
5 | CCn1ccnc1CC1COc2ccccc2O1 (stereo unspecified) | inactive | inactive | inactive | inactive | inactive | inactive | inactive | 13.9% and 11.7% | 
6 | CN(C)C/C=C(/c1ccc(Br)cc1)c1cccnc1 | inactive | inactive | inactive | inactive |  | inactive | inactive | -5.39% and -10% | 
7 | Cc1nc2sccn2c(=O)c1CCN1CCC(=C(c2ccc(F)cc2)c2ccc(F)cc2)CC1 | inactive | inactive | inactive | inactive | inactive | inactive | inactive | -7.25% and 26.8% | 
8 | c1ccc2c(c1)CCCC2C1=NCCN1 (stereo unspecified) | inactive | inactive | inactive | inactive | inactive | inactive | inactive | -2.52% and 13.8% | 
9 | Cc1nc2c([nH]1)c(=O)n(C)c(=O)n2Cc1ccco1 | inactive | inactive | inactive | inactive | inactive | inactive | inactive | -4.35% and 2.16% | 
10 | C[N+](C)(C)CCOC(N)=O | inactive | inactive | inactive | inactive | inactive | inactive | inactive | 20.5% and 14.2% | 
11 | O=C(CCCN1CCC(O)(c2cccc(C(F)(F)F)c2)CC1)c1ccc(F)cc1 | inactive | inactive | inactive | inactive |  | inactive | inactive | 20% | 
12 | CNCCC(Oc1ccccc1OC)c1ccccc1 (stereo unspecified) | inactive | inactive | inactive | inactive | inactive | inactive | inactive | 19.3% | 
13 | OC(CCN1CCCCC1)(c1ccccc1)C1CCCCC1 (stereo unspecified) | inactive | inactive | inactive | inactive | inactive | inactive | inactive | -12% and 9.84% | 
14 | CN(C(=O)CCCOc1ccc2[nH]c(=O)ccc2c1)C1CCCCC1 | inactive | inactive | inactive | inactive |  | inactive | inactive | -2.24% and 11% | 
15 | CN(C)CCOC(=O)COc1ccc(Cl)cc1 | inactive | inactive | inactive | inactive |  | inactive | inactive | 11% and 8.28% | 
16 | CC1=C(C)C(=O)C(CCCCC#CCCCC#CCO)=C(C)C1=O | inactive | inactive | inactive | inactive | inactive | inactive | inactive |  | 14.1 µM (active)
17 | C(=C\c1ccccc1)/CN1CCN(C(c2ccccc2)c2ccccc2)CC1 | inactive | inactive | inactive | inactive | inactive | inactive | inactive | -4.21% and 5.87% | 
18 | NC(Cc1ccc(Cl)cc1)C(=O)O (stereo unspecified) | inactive | inactive | inactive | inactive | inactive | inactive | inactive | 3.16% | 
19 | COc1cc(C(=O)OCCCN2CCCN(CCCOC(=O)c3cc(OC)c(OC)c(OC)c3)CC2)cc(OC)c1OC | inactive | inactive | inactive | inactive | inactive | inactive | inactive | -8.17% and 18.7% | 
20 | C[n+]1cc2c3c(ccc2c2ccc4cc5c(cc4c21)OCO5)OCO3 | inactive | inactive | inactive | inactive | inactive | inactive | inactive |  | 3.16 µM (active)
21 | CCOC(=O)C1=C(C)NC(C)=C(C(=O)OC)C1c1cccc(Cl)c1Cl (stereo unspecified) | inactive | inactive | 2.59 µM (active) | inactive | inactive | inactive | inactive | 21.2% and 4.35% | 
22 | N[C@@H](COP(=O)(O)O)C(=O)O | inactive | inactive | inactive | inactive | inactive | inactive | inactive | -4.33% and 12% | 

Row | Structure (SMILES) | Potency [1] | outcome [2] | Potency [3] | outcome [4] | outcome [5] | outcome [6] | Potency [7] | max response [8] | Potency [8]
23 | CCN(CC)CCCN(c1ccccc1)C1Cc2ccccc2C1 | inactive | inactive | inactive | inactive |  | inactive | inactive |  | 
24 | COc1ccc([C@@H]2Sc3ccccc3N(CCN(C)C)C(=O)[C@@H]2OC(C)=O)cc1 | inactive | inactive | inactive | inactive | inactive | inactive | inactive | -3.45% | 
25 | CCCCCN(CCCCC)C(=O)C(CCC(=O)O)NC(=O)c1ccc(Cl)c(Cl)c1 (stereo unspecified) | inactive | inactive | inactive | inactive | inactive | inactive | inactive | 10.8% and 16.9% | 
26 | COC(=O)[C@@H](N)Cc1ccc(O)c(O)c1 | 33.8 µM (active) | inactive | inactive | inactive | inactive | inactive | inactive | 43.3% | 
27 | Cc1nc2ccccn2c(=O)c1CCN1CCC(C(=O)c2ccc(F)cc2)CC1 | 19 µM (active) | inactive | inactive | inactive |  | inactive | inactive | 14.2% | 
28 | CCc1cccc(N(C)C(N)=Nc2cccc3ccccc23)c1 | inactive | inactive | inactive | inactive |  | inactive | inactive | -2.27% and 4.9% | 
29 | CCCN1C[C@H](CSC)C[C@@H]2c3cccc4[nH]cc(c34)C[C@H]21 | inactive | inactive | inactive | inactive | inactive | inactive | inactive | 27.1% | 
30 | c1cnc(N2CCN(Cc3ccc4c(c3)OCO4)CC2)nc1 | inactive | inactive | inactive | inactive | inactive | inactive | inactive | 1.5% | 
31 | CCN1CCc2nc(N)oc2CC1 | inactive | inactive | inactive | inactive | inactive | inactive | inactive | 11% and 14% | 
32 | Cc1ccc(Cl)c(Nc2ccccc2C(=O)O)c1Cl | inactive | inactive | inactive | inactive | inactive | inactive | inactive | -8.31% and 12.8% | 
33 | CCN(CC)CC(=O)Nc1c(C)cccc1C | inactive | inactive | inactive | inactive | inactive | inactive | inactive | 0.639% and 6.44% | 
34 | CCCC(C(=O)OCCN(CC)CC)(c1ccccc1)c1ccccc1 | inactive | inactive | inactive | inactive |  | inactive | inactive | -0.916% | 
35 | CC(=O)Oc1cc(C(C)C)c(OCCN(C)C)cc1C | inactive | inactive | inactive | inactive | inactive | inactive | inactive | 14.5% and 12.4% | 
36 | CN(C)CCCN1c2ccccc2Sc2ccccc21 | inactive | inactive | inactive | inactive |  | inactive | inactive |  | 
37 | NS(=O)(=O)c1cc2c(cc1Cl)NC(C1CC3C=CC1C3)NS2(=O)=O (stereo unspecified) | inactive | inactive | inactive | inactive | inactive | inactive | inactive | -0.791% and -20.2% | 
38 | CCNC(=O)N1CCN(CCCC(c2ccc(F)cc2)c2ccc(F)cc2)CC1 | inactive | inactive | inactive | inactive | inactive | inactive | inactive | -23% and -10.4% | 
39 | FC(F)(F)c1ccccc1-n1ccnc1 | inactive | inactive | inactive |  |  | inactive | inactive | 18.2% and -13.7% | 
40 | CCN(CC)CCNC(=O)c1cc(S(C)(=O)=O)ccc1OC | inactive | inactive | inactive |  | inactive | inactive | inactive | -4.07% | 
41 | CCOC(=O)C1=C(C)NC(C)=C(C(=O)OC)C1c1cccc([N+](=O)[O-])c1 (stereo unspecified) | inactive | inactive | 1.46 µM (active) |  | inactive | inactive | inactive | 5.7% | 
42 | CN1CCN(CC(=O)N2c3ccccc3C(=O)Nc3cccnc32)CC1 | inactive |  |  |  | inactive | inactive | inactive | 0.314% and 3.31% | 
43 | CCCCCCCC/C=C\CCCCCCCC(=O)NCc1ccc(O)c(OC)c1 | inactive | inactive |  | inactive | inactive | inactive | inactive | 0.654% and 9.43% | 
44 | COCCCC/C(=N\OCCN)c1ccc(C(F)(F)F)cc1 | inactive | inactive | inactive |  | inactive | inactive | inactive | 20.1% | 
